From PubChem BioAssay (Tox21)
Inconclusive results are not listed. Activity calls are given as the source filed them. Calls come from the whole dose curve.

Biological target: Acetylcholinesterase (Homo sapiens) (UniProt P22303)
Assay: Acetylcholinesterase (AChE) small molecule antagonists: fluorescence cell-based qHTS assay (AID 1347398); note: nearly all actives have a fitted effect of over 50% in size
Conditions: SH-SY5Y cells; Potency: AChE activity; outcome: AChE activity; series mostly up to 115 µM; activity change, negative = inhibition: at the top concentration
In short: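 Endogenous acetylcholinesterase of SH-SY5Y neuroblastoma cells is measured in situ. After overnight attachment and 30 min compound exposure, cells receive acetylthiocholine and Thiolite Green; fluorescence is read after 40 min at room temperature.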
% is set by controls: 0 for no effect and ±100 for the full control effect; potency is the fitted concentration of half-maximal effect.

Acetylcholinesterase (Homo sapiens), sequence (P22303 whole entry, looked up): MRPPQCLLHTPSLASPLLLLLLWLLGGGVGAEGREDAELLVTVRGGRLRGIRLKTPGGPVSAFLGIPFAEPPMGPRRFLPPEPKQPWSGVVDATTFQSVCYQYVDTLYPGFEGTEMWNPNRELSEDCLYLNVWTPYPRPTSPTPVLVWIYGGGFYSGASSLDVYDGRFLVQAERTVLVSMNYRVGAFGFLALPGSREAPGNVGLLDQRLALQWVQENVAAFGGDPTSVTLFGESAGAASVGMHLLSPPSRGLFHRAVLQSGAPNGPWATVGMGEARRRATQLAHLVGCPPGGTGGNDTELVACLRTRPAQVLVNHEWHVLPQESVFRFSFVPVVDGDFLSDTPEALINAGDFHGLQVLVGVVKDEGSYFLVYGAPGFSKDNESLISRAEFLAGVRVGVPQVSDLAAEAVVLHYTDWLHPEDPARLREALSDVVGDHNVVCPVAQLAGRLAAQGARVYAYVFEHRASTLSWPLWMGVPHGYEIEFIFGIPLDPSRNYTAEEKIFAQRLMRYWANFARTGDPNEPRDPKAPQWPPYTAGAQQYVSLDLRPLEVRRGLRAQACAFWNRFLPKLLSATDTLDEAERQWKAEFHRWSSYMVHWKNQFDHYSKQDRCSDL

Question: How did the “activity change, negative = inhibition” value turn out when `CCc1nccnc1C` was run?
Answer: 5.53% (inactive)

Question: How did the “activity change, negative = inhibition” value turn out when `CCc1ccc(C=O)cc1` was run?
Answer: 0.432% (inactive)

Question: Which “activity change, negative = inhibition” value does the source give for `C#C[C@]1(OC(C)=O)CC[C@H]2[C@@H]3CCC4=C/C(=N/O)CC[C@@H]4[C@H]3CC[C@@]21CC` here?
Answer: 7.11% [at 53.7 µM] (inactive)

Question: Which “activity change, negative = inhibition” value does the source give for `CCOc1ccccc1O` here?
Answer: 4.44% (inactive)

Question: How did the “activity change, negative = inhibition” value turn out when `CCOc1ccccc1OCC` was run?
Answer: 0.993% (inactive)

Question: `COc1cc(C=C2CCC/C(=C\c3ccc(O)c(OC)c3)C2=O)ccc1O` was tested. Which “activity change, negative = inhibition” value did it give?
Answer: -13.1% [at 53.7 µM] (inactive)

Question: Which “activity change, negative = inhibition” value does the source give for `O=C(O)C(O)[C@H](O)[C@@H](O)[C@H](O)[C@H](O)CO` (some centres undefined) here?
Answer: 0.303% (inactive)

Question: For `CCC1(C)C(=O)N(Cl)C(=O)N1Cl` (centres undefined), which “activity change, negative = inhibition” value is on record?
Answer: 7.84% (inactive)

Question: With `CC(=O)Nc1ccc(S(N)(=O)=O)cc1` as the molecule, how does the “activity change, negative = inhibition” value read?
Answer: 2.29% (inactive)

Question: Which “activity change, negative = inhibition” value does the source give for `OCCNCc1ccccc1` here?
Answer: -1.09% (inactive)

Question: `O=C(O)CNC(=O)c1ccc([N+](=O)[O-])cc1` was tested. Which “activity change, negative = inhibition” value did it give?
Answer: 4.37% (inactive)

Question: `CC(=C(CCOC(=O)C(C)C)SSC(CCOC(=O)C(C)C)=C(C)N(C=O)Cc1cnc(C)nc1N)N(C=O)Cc1cnc(C)nc1N` was tested. Which “activity change, negative = inhibition” value did it give?
Answer: -8.34% [at 53.7 µM] (inactive)

Question: `CC(NC(CCc1ccccc1)C(=O)O)C(=O)N1C(=O)N(C)CC1C(=O)O` (centres undefined) was tested. Which “activity change, negative = inhibition” value did it give?
Answer: 0.137% [at 53.7 µM] (inactive)

Question: With `CC1CNCC(C)O1` (centres undefined) as the molecule, how does the “activity change, negative = inhibition” value read?
Answer: -0.122% (inactive)

Question: How did the “activity change, negative = inhibition” value turn out when `CC(=O)[C@H]1[C@H](C#N)C[C@H]2[C@@H]3CC=C4C[C@@H](O)CC[C@]4(C)[C@H]3CC[C@@]21C` was run?
Answer: 1.99% [at 53.7 µM] (inactive)

Question: With `OCCC(F)(F)C(F)(F)C(F)(F)C(F)(F)C(F)(F)C(F)(F)F` as the molecule, how does the “activity change, negative = inhibition” value read?
Answer: -0.252% (inactive)

Question: For `OC[C@@H](O)[C@H](O)[C@@H](O)[C@@H](O)CO`, which “activity change, negative = inhibition” value is on record?
Answer: 1.59% (inactive)

Question: For `C/C=C/C=C/COC(=O)C(C)C`, which “activity change, negative = inhibition” value is on record?
Answer: -9.87% (inactive)

Question: How did the “activity change, negative = inhibition” value turn out when `C=C(C)CCO` was run?
Answer: 5.11% (inactive)

Question: For `CC(C)c1ccc(C#N)cc1`, which “activity change, negative = inhibition” value is on record?
Answer: -0.923% (inactive)

Question: With `CCCCCCCCN1CCCC1=O` as the molecule, how does the “activity change, negative = inhibition” value read?
Answer: 0.547% (inactive)

Question: How did the “activity change, negative = inhibition” value turn out when `CN=C(NC#N)NCCSCc1csc(N=C(N)N)n1` was run?
Answer: -10.6% [at 53.7 µM] (inactive)

Question: Which “activity change, negative = inhibition” value does the source give for `CN1[C@@H]2CC[C@H]1CC(NC(=O)n1c(=O)[nH]c3ccccc31)C2` (some centres undefined) here?
Answer: -0.484% [at 53.7 µM] (inactive)

Question: With `Cc1cc2c(cc1CC(=O)c1sccc1S(=O)(=O)Nc1onc(C)c1Cl)OCO2` as the molecule, how does the “activity change, negative = inhibition” value read?
Answer: -0.546% [at 53.7 µM] (inactive)

Question: For `CCC(C)(C)C(=O)O`, which “activity change, negative = inhibition” value is on record?
Answer: 4.73% (inactive)

Question: How did the “activity change, negative = inhibition” value turn out when `Nc1ncnc2c1ncn2Cc1c(F)cccc1Cl` was run?
Answer: -12.4% [at 53.7 µM] (inactive)

Question: `Nc1cc(C(=O)O)c(O)c(S(=O)(=O)O)c1` was tested. Which “activity change, negative = inhibition” value did it give?
Answer: -0.213% (inactive)

Question: Which “activity change, negative = inhibition” value does the source give for `C[C@H](O)C(=O)Nc1c(I)c(C(=O)NC(CO)CO)c(I)c(C(=O)NC(CO)CO)c1I` here?
Answer: -0.46% [at 53.7 µM] (inactive)

Question: Which “activity change, negative = inhibition” value does the source give for `CC(=O)Nc1cccc(N)c1` here?
Answer: 3.42% (inactive)

Question: With `CNC(=O)c1cnn(-c2nc(N)c3ncn([C@@H]4O[C@H](CO)[C@@H](O)[C@H]4O)c3n2)c1` as the molecule, how does the “activity change, negative = inhibition” value read?
Answer: -1.2% [at 53.7 µM] (inactive)

Question: For `CC(=O)CC(=O)OC(C)(C)C`, which “activity change, negative = inhibition” value is on record?
Answer: 6.1% (inactive)

Question: With `CCN(CC)CCCC(C)Nc1ccnc2cc(Cl)ccc12` (centres undefined) as the molecule, how does the Potency read?
Answer: 3.79 µM (active)

Question: Which “activity change, negative = inhibition” value does the source give for `O=c1c(O)c(-c2ccc(O)cc2O)oc2cc(O)cc(O)c12` here?
Answer: 4.46% (inactive)

Question: For `CCCCc1ccc2c(n1)[C@@H](c1ccc(OC)cc1C[C@H](C)C(=O)O)[C@H](C(=O)O)[C@H]2c1ccc2c(c1)OCO2`, which “activity change, negative = inhibition” value is on record?
Answer: 1.49% (inactive)

Question: For `CCCCOCCOC(=O)COc1ccc(Cl)cc1Cl`, which “activity change, negative = inhibition” value is on record?
Answer: -6.36% (inactive)

Question: `CC(C(=O)O)c1ccc2c(c1)Cc1cccnc1O2` (centres undefined) was tested. Which “activity change, negative = inhibition” value did it give?
Answer: 2.71% [at 53.7 µM] (inactive)

Question: `Cc1ccc(C(N)=O)cc1N` was tested. Which “activity change, negative = inhibition” value did it give?
Answer: 2.6% (inactive)

Question: `O=C(OC(=O)c1ccccc1)c1ccccc1` was tested. Which “activity change, negative = inhibition” value did it give?
Answer: 1.52% (inactive)

Question: With `O=C(CS)OCCOC(=O)CS` as the molecule, how does the “activity change, negative = inhibition” value read?
Answer: 18.7% (inactive)
